For the experiment, the system named is E. coli TESEC Mtb Alr. Briefly: growth (OD600 after 10 h); higher = more growth (less inhibition). Conditions: compound 0.1 mM. How it is done: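 TESEC Mtb Alr E. coli, or the Alr+ wild-type control, in 384-well plates with Prestwick library compounds at 0.1 mM and 1% DMSO, across arabinose induction levels of 1E3 to 1E7 nM. Growth is read as OD600 after 10 h at 37 °C in triplicate biological replicates.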

Where [1] appears, read: arabinose 1000 nM, raw OD600 reference: median of DMSO wells 0.294, cell-free background 0.041.
[2] abbreviates: arabinose 10000 nM, raw OD600 reference: median of DMSO wells 0.264, cell-free background 0.041.
Setting [3] is: arabinose 100000 nM, raw OD600 reference: median of DMSO wells 0.201, cell-free background 0.041.
[4] abbreviates: arabinose 1000000 nM, raw OD600 reference: median of DMSO wells 0.193, cell-free background 0.041.
[5] abbreviates: arabinose 10000000 nM, raw OD600 reference: median of DMSO wells 0.146, cell-free background 0.041.

Each structure is given as a SMILES string. Counter-ions that a name gives are not always drawn. ± gives the standard deviation of the averaged measurements.

Consider `CC(C)NC[C@@H](O)COc1cccc2ccccc12` [(R)-Propranolol hydrochloride], for which the growth under setting [1] was found to be 0.262 ± 0.0043; the growth under setting [2] turned out to be 0.291 ± 0.0066; the growth under setting [3] came to 0.186 ± 0.015; the growth under setting [4] came to 0.216 ± 0.028; the growth under setting [5] came out at 0.142 ± 0.0024.

Turning to `O=c1n(CCCN2CCN(c3cccc(Cl)c3)CC2)nc2ccccn12` [Trazodone hydrochloride], the growth came to 0.24 ± 0.011 under setting [1]; 0.235 ± 0.0052 under setting [2]; 0.159 ± 0.0089 under setting [3]; 0.105 ± 0.0032 under setting [4]; 0.13 ± 0.0034 under setting [5].

Take `CCN(CC)CCOC(=O)C(c1ccccc1)c1ccccc1` [Adiphenine hydrochloride]: the growth under setting [1] was found to be 0.309 ± 0.033; the growth under setting [2] came to 0.252 ± 0.004; the growth under setting [3] is 0.168 ± 0.0062; the growth under setting [4] is 0.14 ± 0.0034; the growth under setting [5] is 0.142 ± 0.0034.

`CCCCC[C@H](O)/C=C/[C@H]1[C@H](O)CC(=O)[C@@H]1CCCCCCC(=O)O` [Alprostadil]: the growth reads like this: under setting [1], 0.284 ± 0.0052; under setting [2], 0.23 ± 0.0057; under setting [3], 0.176 ± 0.0091; under setting [4], 0.163 ± 0.0042; under setting [5], 0.126 ± 0.0061.

Regarding `Oc1ccc(OCc2ccccc2)cc1` [Monobenzone], the growth worked out at 0.213 ± 0.017 under setting [1]; 0.249 ± 0.011 under setting [2]; 0.169 ± 0.004 under setting [3]; 0.134 ± 0.0036 under setting [4]; 0.161 ± 0.0038 under setting [5].

Consider `CCOc1ccccc1OC(c1ccccc1)C1CNCCO1` (stereo not given) [Reboxetine mesylate], for which the growth runs as follows: under setting [1], 0.265 ± 0.023; under setting [2], 0.253 ± 0.012; under setting [3], 0.2 ± 0.02; under setting [4], 0.15 ± 0.0074; under setting [5], 0.1507 ± 0.0007.

For `CCCCC(CC)CNC(=N)NC(=N)NCCCCCCNC(=N)NC(=N)NCC(CC)CCCC` (stereo not given) [Alexidine dihydrochloride], the growth was 0.0821 ± 0.0028 under setting [1]; 0.0849 ± 0.0013 under setting [2]; 0.0842 ± 0.0022 under setting [3]; 0.0553 ± 0.0016 under setting [4]; 0.0814 ± 0.004 under setting [5].

Turning to `C[n+]1ccccc1/C=N/O` [Pralidoxime chloride], the growth by setting is: under setting [1], 0.318 ± 0.018; under setting [2], 0.256 ± 0.013; under setting [3], 0.202 ± 0.015; under setting [4], 0.177 ± 0.0021; under setting [5], 0.156 ± 0.007.

For the origin of these results see the supplement of paper PMC9262897, “Low-cost anti-mycobacterial drug discovery using engineered E. coli” (Nature Communications, 2022).
